Measurements from the supplement of paper PMC10849652.
Targets with a hit are over-represented here; the source holds about 7,900 in all. About 0.6% of all pairs of compound and target were hits. A number with no mark means an inactive call.

What follows are targets tested with C/C(=N\NC(=O)C1=CC(=CC=C1)S(=O)(=O)N2CCOCC2)/C3=C(C=CC(=C3)Cl)O (assay: log2 fold change, soluble protein after heating vs DMSO (PISA); higher = thermal stabilisation; K562 cells, 10 uM, 30 min; active = over 0.2 and 3.5 SD of the protein, either way, in both replicates (recomputed)).
Method in brief: (§1)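 K562 cells (2×10^6 cells/mL) were treated with 10 μM compound for 30 min, and aliquots were heated for 3 min over 48°C-58°C. Pooled aliquots were extracted in PBS with 0.5% NP-40 at 4°C, and the supernatant after 21,000xg for 90 min was measured by TMTpro 16plex LC-MS/MS with channel sums equalised. Reported thermal stability, relative to control samples and from duplicates, is a log2 fold change.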

Chain of UniProt Q01804 (Q01804 whole entry, looked up): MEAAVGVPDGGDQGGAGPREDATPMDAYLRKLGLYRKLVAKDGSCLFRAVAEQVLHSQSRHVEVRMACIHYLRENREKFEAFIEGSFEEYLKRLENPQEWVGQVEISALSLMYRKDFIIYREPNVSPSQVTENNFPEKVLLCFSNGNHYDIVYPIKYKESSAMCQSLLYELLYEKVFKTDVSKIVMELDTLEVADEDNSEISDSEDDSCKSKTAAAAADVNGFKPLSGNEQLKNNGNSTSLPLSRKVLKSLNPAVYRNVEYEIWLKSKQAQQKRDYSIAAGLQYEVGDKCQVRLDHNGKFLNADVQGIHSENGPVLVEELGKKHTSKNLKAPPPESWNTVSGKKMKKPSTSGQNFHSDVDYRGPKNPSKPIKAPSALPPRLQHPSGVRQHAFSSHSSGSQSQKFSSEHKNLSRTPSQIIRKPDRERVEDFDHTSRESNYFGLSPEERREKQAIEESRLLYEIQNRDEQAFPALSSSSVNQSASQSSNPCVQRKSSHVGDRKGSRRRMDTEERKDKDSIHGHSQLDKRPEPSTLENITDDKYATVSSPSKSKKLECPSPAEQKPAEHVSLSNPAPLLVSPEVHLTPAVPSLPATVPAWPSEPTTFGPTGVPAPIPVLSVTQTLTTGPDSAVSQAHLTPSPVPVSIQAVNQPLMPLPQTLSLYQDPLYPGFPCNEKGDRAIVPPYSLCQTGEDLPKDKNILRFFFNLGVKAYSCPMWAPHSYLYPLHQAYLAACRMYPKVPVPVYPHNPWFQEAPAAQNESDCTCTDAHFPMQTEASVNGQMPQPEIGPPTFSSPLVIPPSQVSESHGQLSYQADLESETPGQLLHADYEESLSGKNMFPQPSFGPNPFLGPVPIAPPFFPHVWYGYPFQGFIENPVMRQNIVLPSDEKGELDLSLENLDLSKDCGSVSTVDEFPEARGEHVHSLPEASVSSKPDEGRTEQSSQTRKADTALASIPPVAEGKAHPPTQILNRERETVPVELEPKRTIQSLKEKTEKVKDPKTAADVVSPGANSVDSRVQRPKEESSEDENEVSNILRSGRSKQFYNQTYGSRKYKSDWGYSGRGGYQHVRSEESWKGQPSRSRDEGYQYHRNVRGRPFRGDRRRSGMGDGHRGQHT
Chain of UniProt Q9NRP0 (Q9NRP0 whole entry, looked up): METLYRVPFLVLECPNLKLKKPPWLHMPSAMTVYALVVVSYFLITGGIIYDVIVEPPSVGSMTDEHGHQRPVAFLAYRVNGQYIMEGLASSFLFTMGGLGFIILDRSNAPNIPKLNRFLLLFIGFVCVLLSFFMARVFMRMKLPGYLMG
Chain of UniProt Q9H000 (Q9H000 whole entry, looked up): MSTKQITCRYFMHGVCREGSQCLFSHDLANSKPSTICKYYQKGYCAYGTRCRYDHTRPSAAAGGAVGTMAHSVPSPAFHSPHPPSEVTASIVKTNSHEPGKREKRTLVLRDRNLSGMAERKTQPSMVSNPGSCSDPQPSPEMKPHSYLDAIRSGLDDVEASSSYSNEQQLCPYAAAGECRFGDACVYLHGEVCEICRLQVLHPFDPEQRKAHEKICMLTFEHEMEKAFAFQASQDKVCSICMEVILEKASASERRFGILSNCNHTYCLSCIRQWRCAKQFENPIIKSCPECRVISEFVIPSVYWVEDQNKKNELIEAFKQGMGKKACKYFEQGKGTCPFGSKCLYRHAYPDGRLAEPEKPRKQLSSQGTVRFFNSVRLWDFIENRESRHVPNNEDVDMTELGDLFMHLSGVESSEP
Chain of UniProt Q9H081 (Q9H081 whole entry, looked up): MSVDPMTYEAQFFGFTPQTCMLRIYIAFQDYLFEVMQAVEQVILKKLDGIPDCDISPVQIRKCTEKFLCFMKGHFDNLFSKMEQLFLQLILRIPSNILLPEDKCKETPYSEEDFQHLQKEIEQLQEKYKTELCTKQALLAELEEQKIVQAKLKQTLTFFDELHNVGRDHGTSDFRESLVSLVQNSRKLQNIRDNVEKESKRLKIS
Chain of UniProt Q9Y314 (Q9Y314 whole entry, looked up): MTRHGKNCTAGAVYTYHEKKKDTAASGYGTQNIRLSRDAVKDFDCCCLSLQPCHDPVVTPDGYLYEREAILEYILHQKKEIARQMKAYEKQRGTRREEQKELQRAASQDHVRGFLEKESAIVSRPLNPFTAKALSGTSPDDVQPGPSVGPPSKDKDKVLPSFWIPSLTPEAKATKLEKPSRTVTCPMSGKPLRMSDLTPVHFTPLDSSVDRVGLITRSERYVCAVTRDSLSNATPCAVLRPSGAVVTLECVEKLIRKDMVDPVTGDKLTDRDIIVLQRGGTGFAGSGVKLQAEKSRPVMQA
Chain of UniProt Q92692 (Q92692 whole entry, looked up): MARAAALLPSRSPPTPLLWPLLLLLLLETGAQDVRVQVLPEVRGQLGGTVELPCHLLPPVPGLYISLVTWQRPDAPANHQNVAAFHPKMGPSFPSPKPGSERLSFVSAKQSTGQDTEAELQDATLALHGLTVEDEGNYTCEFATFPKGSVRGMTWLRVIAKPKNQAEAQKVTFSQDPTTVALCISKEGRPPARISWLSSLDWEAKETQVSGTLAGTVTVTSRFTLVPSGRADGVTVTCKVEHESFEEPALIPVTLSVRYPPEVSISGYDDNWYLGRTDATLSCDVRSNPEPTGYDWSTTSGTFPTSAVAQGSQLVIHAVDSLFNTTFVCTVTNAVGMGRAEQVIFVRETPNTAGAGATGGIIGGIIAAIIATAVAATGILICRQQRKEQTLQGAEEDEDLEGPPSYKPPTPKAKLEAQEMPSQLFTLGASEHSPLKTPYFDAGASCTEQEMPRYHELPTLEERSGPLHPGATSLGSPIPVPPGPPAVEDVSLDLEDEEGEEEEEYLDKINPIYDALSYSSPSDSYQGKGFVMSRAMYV
Chain of UniProt Q96T76 (Q96T76 whole entry, looked up): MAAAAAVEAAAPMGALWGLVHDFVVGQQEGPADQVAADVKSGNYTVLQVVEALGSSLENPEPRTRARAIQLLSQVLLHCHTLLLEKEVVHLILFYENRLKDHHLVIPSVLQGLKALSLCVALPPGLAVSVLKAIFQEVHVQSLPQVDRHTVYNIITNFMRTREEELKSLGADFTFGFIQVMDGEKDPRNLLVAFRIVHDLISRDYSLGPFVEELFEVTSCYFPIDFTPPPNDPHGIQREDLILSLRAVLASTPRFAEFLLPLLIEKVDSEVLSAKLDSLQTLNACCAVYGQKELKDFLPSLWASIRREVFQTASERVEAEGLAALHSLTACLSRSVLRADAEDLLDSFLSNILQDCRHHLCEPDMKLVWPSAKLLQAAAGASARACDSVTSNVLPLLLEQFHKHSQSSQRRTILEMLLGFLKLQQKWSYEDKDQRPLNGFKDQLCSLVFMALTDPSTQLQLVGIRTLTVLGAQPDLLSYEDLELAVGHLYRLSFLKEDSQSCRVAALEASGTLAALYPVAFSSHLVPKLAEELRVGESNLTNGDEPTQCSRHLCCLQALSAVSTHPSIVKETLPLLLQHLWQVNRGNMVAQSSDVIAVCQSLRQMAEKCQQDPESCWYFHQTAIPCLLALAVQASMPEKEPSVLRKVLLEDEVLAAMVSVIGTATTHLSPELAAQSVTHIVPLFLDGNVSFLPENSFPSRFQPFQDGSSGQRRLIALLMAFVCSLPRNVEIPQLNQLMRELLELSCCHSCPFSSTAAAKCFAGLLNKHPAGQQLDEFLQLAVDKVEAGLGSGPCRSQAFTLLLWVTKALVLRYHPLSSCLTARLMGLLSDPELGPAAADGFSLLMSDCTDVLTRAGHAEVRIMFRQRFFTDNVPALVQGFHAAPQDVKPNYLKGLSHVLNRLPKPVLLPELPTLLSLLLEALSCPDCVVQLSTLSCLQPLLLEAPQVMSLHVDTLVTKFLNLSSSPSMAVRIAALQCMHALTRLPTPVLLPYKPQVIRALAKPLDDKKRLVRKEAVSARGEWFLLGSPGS
Chain of UniProt P43246 (P43246 whole entry, looked up): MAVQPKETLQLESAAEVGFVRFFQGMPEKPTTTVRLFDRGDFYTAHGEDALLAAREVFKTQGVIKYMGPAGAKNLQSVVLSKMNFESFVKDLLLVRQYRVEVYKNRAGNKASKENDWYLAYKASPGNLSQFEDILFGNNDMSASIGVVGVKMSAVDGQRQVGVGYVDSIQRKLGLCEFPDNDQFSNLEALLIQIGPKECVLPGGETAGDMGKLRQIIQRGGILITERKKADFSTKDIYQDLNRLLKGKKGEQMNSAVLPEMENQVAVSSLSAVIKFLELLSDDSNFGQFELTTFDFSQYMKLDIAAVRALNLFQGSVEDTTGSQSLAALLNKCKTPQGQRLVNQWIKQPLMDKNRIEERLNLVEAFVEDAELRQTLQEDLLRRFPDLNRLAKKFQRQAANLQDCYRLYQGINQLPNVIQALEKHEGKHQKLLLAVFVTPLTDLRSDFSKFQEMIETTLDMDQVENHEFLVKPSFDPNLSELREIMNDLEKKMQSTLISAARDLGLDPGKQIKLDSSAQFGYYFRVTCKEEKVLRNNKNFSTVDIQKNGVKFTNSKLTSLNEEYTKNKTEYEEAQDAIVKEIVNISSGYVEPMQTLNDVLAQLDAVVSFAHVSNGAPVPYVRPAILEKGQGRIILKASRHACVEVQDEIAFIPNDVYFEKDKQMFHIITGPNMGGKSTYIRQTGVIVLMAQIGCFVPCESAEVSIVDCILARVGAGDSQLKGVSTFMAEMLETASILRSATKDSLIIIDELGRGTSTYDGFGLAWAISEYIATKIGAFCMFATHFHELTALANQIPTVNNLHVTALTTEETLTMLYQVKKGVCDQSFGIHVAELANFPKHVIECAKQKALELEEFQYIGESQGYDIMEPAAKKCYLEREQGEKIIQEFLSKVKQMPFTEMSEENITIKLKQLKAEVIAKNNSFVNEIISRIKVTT
Chain of UniProt Q86WQ0 (Q86WQ0 whole entry, looked up): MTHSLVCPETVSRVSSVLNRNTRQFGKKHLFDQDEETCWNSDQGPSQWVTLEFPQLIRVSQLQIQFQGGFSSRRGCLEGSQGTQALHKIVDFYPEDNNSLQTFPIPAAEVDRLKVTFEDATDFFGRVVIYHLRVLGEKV
Chain of UniProt Q92686 (Q92686 whole entry, looked up): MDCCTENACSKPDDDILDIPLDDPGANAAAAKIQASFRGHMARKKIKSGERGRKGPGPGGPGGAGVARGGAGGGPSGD

| Target | log2 fold change |
| --- | --- |
| MRPS22 (UniProt P82650) | 0.026 |
| NOSIP (UniProt Q9Y314) | 0.16 |
| NR2C2AP isoform 2 (UniProt Q86WQ0) | 0.028 |
| OSTC (UniProt Q9NRP0) | 0.024 |
| NECTIN2 isoform 2 (UniProt Q92692) | 0.006 |
| MRPS6 (UniProt P82932) | 0.006 |
| MKRN2 (UniProt Q9H000) | 0.057 |
| MYO19 (UniProt Q96H55) | -0.047 |
| OTUD4 (UniProt Q01804) | -0.035 |
| MSH2 (UniProt P43246) | 0.109 |
| MINK1 (UniProt Q8N4C8) | 0.053 |
| MIS12 (UniProt Q9H081) | 0.083 |
| NA, A0A096LPI6 | -0.009 |
| MMS19 isoform 8 (UniProt Q96T76) | 0.001 |

Each target was assayed with C1=CC(=C(C=C1Cl)C2=NC3=NC=CN=C3C(=N2)NC4=CC=NC=C4)F in the same assay as above.
Method in brief: as §1

| Target | log2 fold change |
| --- | --- |
| NDUFB7 (UniProt P17568) | 0.038 |
| MRPL50 (UniProt Q8N5N7) | 0.048 |
| NOP58 (UniProt Q9Y2X3) | -0.332 |
| MRPS31 (UniProt Q92665) | -0.032 |
| NME7 (UniProt Q9Y5B8) | -0.052 |
| NUMBL (UniProt Q9Y6R0) | -0.026 |
| NME2P1 (UniProt O60361) | 0.147 |
| OTUD6B (UniProt Q8N6M0) | -0.103 |
| NDUFA4 (UniProt O00483) | 0.258 |
| NUP160 (UniProt Q12769) | 0.01 |
| MTHFS (UniProt P49914) | 0.055 |
| NELFB isoform 2 (UniProt Q8WX92) | 0 |
| NISCH (UniProt Q9Y2I1) | -0.083 |
| MRPS16 (UniProt Q9Y3D3) | -0.025 |
| NCAPH (UniProt Q15003) | 0.008 |
| NELFA (UniProt Q9H3P2) | 0.059 |
| MSL1 (UniProt Q68DK7) | 0.106 |
| MSH3 (UniProt P20585) | 0.068 |
| NRGN (UniProt Q92686) | 0.054 |

| Target | log2 fold change |
| --- | --- |
| NEU1 (UniProt Q99519) | -0.027 |
| NUCKS1 (UniProt Q9H1E3) | -0.002 |
| NMRAL1 (UniProt Q9HBL8) | 0.841 (active) |
| MTOR (UniProt P42345) | 0.021 |
| NAA11 (UniProt Q9BSU3) | -0.033 |
| MRPS22 (UniProt P82650) | -0.021 |
| NOSIP (UniProt Q9Y314) | 0.049 |
| NR2C2AP isoform 2 (UniProt Q86WQ0) | -0.013 |
| OSTC (UniProt Q9NRP0) | 0.022 |
| NECTIN2 isoform 2 (UniProt Q92692) | -0.386 |
| MRPS6 (UniProt P82932) | 0.006 |
| MKRN2 (UniProt Q9H000) | -0.16 |
| MYO19 (UniProt Q96H55) | -0.103 |
| OTUD4 (UniProt Q01804) | -0.137 |
| MSH2 (UniProt P43246) | 0.066 |
| MINK1 (UniProt Q8N4C8) | -0.071 |
| MIS12 (UniProt Q9H081) | 0.012 |
| NA, A0A096LPI6 | 0.047 |
| MMS19 isoform 8 (UniProt Q96T76) | 0.044 |

These targets were tested with C1=CC(=CC=C1C2=NC3=C(N2)C=C(C=C3)C(=O)N)OC4=CC=C(C=C4)Cl in the same assay as above.
Method in brief: as §1

| Target | log2 fold change |
| --- | --- |
| NDUFB7 (UniProt P17568) | 0.04 |
| MRPL50 (UniProt Q8N5N7) | 0.004 |
| NOP58 (UniProt Q9Y2X3) | -0.001 |
| MRPS31 (UniProt Q92665) | 0.105 |
| NME7 (UniProt Q9Y5B8) | -0.247 |
| NUMBL (UniProt Q9Y6R0) | -0.095 |
| NME2P1 (UniProt O60361) | 0.03 |
| OTUD6B (UniProt Q8N6M0) | 0.019 |
| NDUFA4 (UniProt O00483) | 0.042 |
| NUP160 (UniProt Q12769) | -0.024 |
| MTHFS (UniProt P49914) | -0.003 |
| NELFB isoform 2 (UniProt Q8WX92) | -0.036 |
| NISCH (UniProt Q9Y2I1) | 0.026 |
| MRPS16 (UniProt Q9Y3D3) | 0.159 |
| NCAPH (UniProt Q15003) | -0.059 |
| NELFA (UniProt Q9H3P2) | -0.061 |
| MSL1 (UniProt Q68DK7) | -0.193 |
| MSH3 (UniProt P20585) | 0.017 |
| NRGN (UniProt Q92686) | -0.074 |

| Target | log2 fold change |
| --- | --- |
| NEU1 (UniProt Q99519) | 0.101 |
| NUCKS1 (UniProt Q9H1E3) | -0.029 |
| NMRAL1 (UniProt Q9HBL8) | -0.054 |
| MTOR (UniProt P42345) | -0.011 |
| NAA11 (UniProt Q9BSU3) | 0.06 |
| MRPS22 (UniProt P82650) | 0.16 |
| NOSIP (UniProt Q9Y314) | -0.05 |
| NR2C2AP isoform 2 (UniProt Q86WQ0) | 0.048 |
| OSTC (UniProt Q9NRP0) | 0.017 |
| NECTIN2 isoform 2 (UniProt Q92692) | 0.117 |
| MRPS6 (UniProt P82932) | 0.088 |
| MKRN2 (UniProt Q9H000) | 0.013 |
| MYO19 (UniProt Q96H55) | -0.114 |
| OTUD4 (UniProt Q01804) | 0.042 |
| MSH2 (UniProt P43246) | -0.004 |
| MINK1 (UniProt Q8N4C8) | 0.036 |
| MIS12 (UniProt Q9H081) | 0.002 |
| NA, A0A096LPI6 | 0.02 |
| MMS19 isoform 8 (UniProt Q96T76) | -0.025 |
